Our source for the inhibition values is PubChem BioAssay AID1063 (University of Pittsburgh Molecular Library Screening Center, 2008).

Usually inhibition stands for the drop in the measured response relative to a control, in per cent.

Each structure is given as a SMILES string. Out of some 200,000 compounds screened, about 18,000 (9%) were called active. Cut-off read from the data, not from the text of the source: active = inhibition above about 50%; inactive = the rest. What follows is part of a selection rich in actives, with near analogues and random picks from the rest.

The test in a line: antileishmanial activity against promastigotes – primary screen (AID 1063).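 Note: promastigotes grown with compound for 44 hours at 28 °C.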 The settings on record: Leishmania major promastigotes, resazurin fluorescence viability; at 10 µM; active compounds read high. For orientation: The colour change of resazurin is a common sign of viable cells or microbes.
In the case of `Cn1cnnc1SCC(=O)NNC(=O)COc1ccc(Br)cc1`, the inhibition was -4.37% (inactive). Under `COC(=O)c1cc(C(=O)CSc2nc(C)cc(C)n2)ccc1O` stands -2.37% (inactive); under `CC1CC2=C(CC1/C=N/NC(N)=S)C(C)(C)CCC2` (centres undefined), 100% (active); under `Cc1n[nH]c(=O)n1-c1ccc(C(C)C)cc1`, -3.84% (inactive).

Regarding `C=CCc1cccc2cc(C(=O)Nc3ccc(NC(C)=O)cc3)c(=O)oc12`, the inhibition was -6.83% (inactive). Under `CC(=O)Nc1ccc(OCC(O)CN2CCN(c3ccccc3Cl)CC2)cc1` (centres undefined) stands -1.4% (inactive).

In the case of `COc1cc(CC(=O)N/N=C/c2ccccc2)c([N+](=O)[O-])cc1OC`, the inhibition was -0.35% (inactive). Regarding `CCn1c(CNS(=O)(=O)c2ccc(Cl)cc2)n[nH]c1=S`, the inhibition was -0.27% (inactive). `COC(c1ccccc1)c1nnc(CCC(=O)N2CCN(CCOc3ccccc3)CC2)o1` (centres undefined): the inhibition is -4.38% (inactive). Turning to `O=C1CC(c2cccc(F)c2)C2=C(CCCC2=O)N1` (centres undefined), the inhibition was -5.73% (inactive). On to `Cc1cc(C)n2nc(C(=O)N(C)C(c3ccccc3)c3ccccc3)nc2n1`, for which the inhibition is 0.1% (inactive).

For the compound `COCCNc1nc(-n2nc(C)cc2C)nc2sc3c(c12)CCCC3`, the inhibition was 64% (active). `O=Cc1cn(Cc2ccccc2)nc1-c1cccnc1`: the inhibition was -1.93% (inactive). As for `CC1CCCN(CC(O)COCc2ccccc2)C1` (centres undefined), the inhibition is 11% (inactive). `CN(C)/C=C(/C(=O)c1ccccc1)S(=O)(=O)c1ccc(Cl)cc1`: the inhibition is -6.81% (inactive). Under `Clc1ccc(-c2cc(C3CCNCC3)[nH]n2)c(Cl)c1` stands 94.3% (active); under `CC(=O)C1=C(C)NC2=C(C(=O)CC(C)(C)C2)C1C` (centres undefined), -3.1% (inactive). With `CCCN(CC(=O)Nc1ccc(OC)c(OC)c1)CC(=O)Nc1ccc(F)c(F)c1F`, the inhibition is -4.92% (inactive). In the case of `c1csc(-c2nnc(COc3ccc4c(c3)OCO4)o2)c1`, the inhibition is 5.84% (inactive). Regarding `O=C(Cn1cc(/C=N/NC(=O)c2cccc(C(F)(F)F)c2)c2ccccc21)Nc1ccc(F)cc1`, the inhibition was 6.06% (inactive). Consider `CCOC(=O)c1c(C)[nH]c(C2=NNC(=NC(C)COC)SC2)c1C` (centres undefined), for which the inhibition is 8.5% (inactive).

Regarding `C=CCN(c1ccc(C(N)=O)cc1)S(C)(=O)=O`, the inhibition was -6.04% (inactive). For the compound `CCc1cccc(CC)c1NC(=S)NCc1ccc2[nH]c(C)cc2c1`, the inhibition was 94.4% (active).

In the case of `COc1ccc(Nc2nc(Cl)nc(NCc3ccco3)n2)cc1`, the inhibition is 0.84% (inactive). Regarding `Cc1cc(C(=O)CCl)c(C)n1CC1COc2ccccc2O1` (centres undefined), the inhibition was 101% (active). With `CCOc1ccc(N2C(=O)CN(c3cccc4ccccc34)C2=S)cc1`, the inhibition was -2.38% (inactive). Take `C=Cn1c(C(=O)O)ccc1-c1ccc(OC)cc1`: the inhibition is -4.56% (inactive). Consider `CN1CCN(C(=O)CCc2ncc(C(F)(F)F)cc2Cl)CC1`, for which the inhibition is -6.47% (inactive). Consider `Cc1nnc(CN(C)Cc2cn[nH]c2-c2ccc(-c3ccccc3)cc2)o1`, for which the inhibition was 26.1% (inactive).

`CCc1c(C)nc2cc(-c3cccs3)[nH]n2c1=O`: the inhibition was 6.8% (inactive). Consider `CC(C)OCCCNC(=S)N1CCC(C(=O)c2ccc3c(c2)OCCO3)CC1`, for which the inhibition was -1.34% (inactive).

As to `O=C(COC(=O)c1cc(S(=O)(=O)N2CCCCC2)ccc1Cl)NCc1ccco1`, the inhibition is 7.75% (inactive). `Cc1ccc(-c2cc(=O)c3ccc(F)cc3[nH]2)cc1`: the inhibition was 1.73% (inactive). On to `Cc1c(Br)c([N+](=O)[O-])nn1CC(=O)Nc1sc2c(c1C(=O)OC(C)C)CCC(C)C2` (centres undefined), for which the inhibition is -5.92% (inactive). As for `N#CC1=C(N)N(c2ccccc2)C2=C(C(=O)CCC2)C1c1ccccc1` (centres undefined), the inhibition is 69.2% (active). As for `CC(=O)Nc1ccc(NC(=O)CSc2nnc(COc3ccccc3C)n2CC2CCCO2)cc1` (centres undefined), the inhibition was -3.47% (inactive). With `CC(=O)Nc1ccc(/C(C)=N/NC(=O)CN(c2ccccc2Br)S(C)(=O)=O)cc1`, the inhibition was 50.5% (active). In the case of `O=C(NC1CCN(Cc2ccccc2)CC1)c1cc(Br)c(Br)[nH]1`, the inhibition is 60.3% (active). In the case of `O=c1[nH]c(CN2CCOCC2)nc2cc(Cl)ccc12`, the inhibition is -9.96% (inactive). On to `Cc1ccccc1NCC(=O)N/N=C\c1ccc([N+](=O)[O-])s1`, for which the inhibition is 101% (active). Under `COc1ccccc1CNC(=O)c1cc(=O)c2ccccc2o1` stands 15.9% (inactive). Take `CCN(CC)C(=O)CS(=O)CC(=O)Nc1cc(OCCOC)c(Cl)cc1Cl` (centres undefined): the inhibition is 1.34% (inactive). With `O=C1NCC(=O)N(Cc2ccccc2)/C1=C/c1ccccc1`, the inhibition was -0.36% (inactive).

`O=C(/C=C/c1ccccc1)N/C(=C/c1ccccc1)C(=O)Nc1ccccc1O`: the inhibition was 5.36% (inactive). Under `COc1ccccc1N1CCN(C(=O)c2ccc(Cl)c(S(=O)(=O)N3CCCC3)c2)CC1` stands 1.35% (inactive); under `O=C(Nc1nnc(C2CC2)s1)c1ccccn1`, 84.9% (active); under `CCOC(=O)c1sc(/N=C/C2=C(O)CC(C)(C)CC2=O)c(C(=O)OCC)c1C`, -3.8% (inactive). In the case of `CSc1ncccc1C(=O)OCc1ccc(Br)cc1`, the inhibition is -1.11% (inactive). Take `Cc1ccc(C(=O)N2CCN(S(=O)(=O)N3CCOCC3)CC2)cc1`: the inhibition was -2.24% (inactive).

For `Nc1[nH]c(=S)nc2nc(-c3ccccc3)c(-c3ccccc3)nc12`, the inhibition is 29.6% (inactive). Turning to `COc1ccc(CCNS(=O)(=O)c2ccc(F)cc2)cc1OC`, the inhibition was -4.28% (inactive). For `O=C(NCCN1CCN(Cc2ccccc2)CC1)c1cc2c(=O)[nH]c3ccccc3c2s1`, the inhibition was 101% (active). Consider `Cc1ccc(-c2nn(-c3ccccc3)cc2/C=C/C(=O)Nc2cccc(S(N)(=O)=O)c2)cc1`, for which the inhibition was -2.89% (inactive). `O=[N+]([O-])c1ccc2[nH]c3c(c2c1)CCCC3O` (centres undefined): the inhibition was -1.72% (inactive). `CCCOc1cc(C)c(S(=O)(=O)n2nnc3ccccc32)cc1C`: the inhibition is -5.25% (inactive). Under `C/C(Cc1ccccc1)=N\NC(=O)CNC(=O)c1cccc(Br)c1` stands 51.4% (active). Regarding `Cc1ccc(Cc2nc(-c3cccc(C)c3)no2)cc1`, the inhibition was -3.66% (inactive). Under `CCc1ccc(CN2C(=O)c3ccccc3C2C(=O)NCC2CCCO2)cc1` (centres undefined) stands 5.61% (inactive); under `CC(C)n1c(-c2ccncc2)n[nH]c1=S`, -1.76% (inactive). The same measure for `COc1ccc(CN2CCCC(C(=O)c3ccc(Cl)cc3)C2)cc1Cn1cncn1` (centres undefined): 32% (inactive); for `Cc1noc(/C=C/c2ccco2)c1S(=O)(=O)N1CCC(C(=O)N2CCc3ccccc32)CC1`: 66.6% (active); for `O=C(/C=C/c1ccc(N2CCOCC2)cc1)c1ccccc1`: 13.2% (inactive). The same measure for `CCOC(=O)C1(Cc2cccc(OC)c2)CCCN(S(=O)(=O)c2cccnc2)C1` (centres undefined): 1.74% (inactive); for `O=C(CSc1nnnn1-c1ccc(O)cc1)N1N=C(c2ccc3ccccc3c2)CC1c1ccccc1` (centres undefined): 99.8% (active).

In the case of `Cc1cccc(N2CCN(C(=O)c3ccccc3NC(=O)C3CCCCC3C(=O)O)CC2)c1` (centres undefined), the inhibition is -7.46% (inactive). Under `Cc1nn(CCOc2ccc(Br)cc2)c(C)c1[N+](=O)[O-]` stands -0.48% (inactive); under `CC1CN(C2CCN(C(=O)COc3ccccc3)CC2)CC(C)O1` (centres undefined), 88.1% (active). As for `O=C(CCSc1ccccc1)N1CCN(c2ccccc2F)CC1`, the inhibition is -5.13% (inactive). As for `O=C(COC(=O)CNC(=O)c1ccco1)Nc1ccc(F)cc1`, the inhibition was -2.3% (inactive).

For `COc1cccc(-n2c(SCC(=O)c3c[nH]c4ccccc34)nc3ccccc3c2=O)c1`, the inhibition was 92.9% (active). `CC(=O)c1ccccc1NC(=O)CC1(CC(=O)O)CCCCC1`: the inhibition is 3.25% (inactive).

On to `COc1ccc(C(=O)Nc2sc(C)c(C)c2CN2CCOCC2)cc1`, for which the inhibition was -3.61% (inactive). `COc1ccc(C(=O)CSc2nnnn2C)c(OC)c1`: the inhibition is -1.53% (inactive).

Take `COc1ccc(-c2nc(CN3CCN(c4ncccn4)CC3)c(C)o2)cc1C`: the inhibition is 30.8% (inactive). Regarding `O=C(C1CCCO1)N(c1ccc(F)cc1)C1C=CS(=O)(=O)C1` (centres undefined), the inhibition was -5.34% (inactive). For the compound `CCCCC1N2CC3([N+](=O)[O-])CN1CC([N+](=O)[O-])(C2)C3(C)C` (centres undefined), the inhibition is -3.35% (inactive). The same measure for `COc1ccc(-n2nc3c(c2NC(=O)c2ccc(N4C(=O)CCC4=O)cc2)CSC3)cc1`: -0.66% (inactive); for `Cn1cc(/C=C/C(=O)N2CCCC(C(=O)c3ccc(C(F)(F)F)cc3)C2)cn1` (centres undefined): -7.13% (inactive); for `COCc1c(C(=O)N/N=C/C2CC=CCC2)nnn1-c1nonc1N` (centres undefined): -6.32% (inactive). Under `O=C(NNC(=O)c1cc2c(s1)CCCC2)c1ccccc1` stands 78.1% (active); under `CCOC(=O)CN(C)Cc1c[nH]c2ccccc12`, -1.3% (inactive); under `COc1ccc(S(=O)(=O)N2CCC(C(=O)N3CCOCC3)CC2)cc1OC`, -6.25% (inactive). Under `Cc1coc(C)c1C(=O)CC1(O)C(=O)N(C)c2ccc(Cl)cc21` (centres undefined) stands 1.6% (inactive); under `CCOC(=O)c1ccc(N/C(=N/S(=O)(=O)c2ccccc2)c2ccccc2)cc1`, 61.3% (active).

In the case of `CCN(CC)S(=O)(=O)c1cc([N+](=O)[O-])ccc1NNC(=O)Nc1ccccc1`, the inhibition was 31.2% (inactive). As for `CCOC(=O)N1CCN(C(=O)C2CCN(Cc3ccc(OC)cc3OC)CC2)CC1`, the inhibition was 53.4% (active). On to `Cc1ccc(CC(=O)Nc2cccc(C#N)c2)cc1`, for which the inhibition is -0.29% (inactive).

As to `CCOC(=O)c1cc(C#N)c(N2CCCCC2)nc1-c1ccccc1`, the inhibition is 53.9% (active). As for `CCN1/C(=C\c2ccc3ccccc3[n+]2CC)Sc2cc(C)ccc21`, the inhibition is 101% (active). As for `C/C(=C\c1ccco1)CN1CCC(N2CCC(C(=O)N3CCOCC3)CC2)CC1`, the inhibition was 77.8% (active). The same measure for `CN(/C(=N/S(=O)(=O)c1cccs1)c1ccccc1)c1ccc(O)cc1`: 7.12% (inactive); for `CC1(C)OC(=O)C(=CNC(CO)C(=O)O)C(=O)O1` (centres undefined): -4.58% (inactive). `Cc1ccccc1Nc1scc(-c2ccc(Br)cc2)[n+]1-c1ccccc1C`: the inhibition was 31% (inactive). In the case of `Oc1ccccc1/C=N/n1c(-c2cccs2)n[nH]c1=S`, the inhibition was -8.08% (inactive). The same measure for `COCCN(Cc1nc(-c2ccc(C(F)(F)F)cc2)no1)C(C)C`: 0.28% (inactive); for `CC(C)N(C)C(=O)CCc1nnc(CCc2c[nH]c3ccccc23)o1`: -3.38% (inactive); for `Cc1cccc(OCCC(=O)Nc2cc(S(=O)(=O)N3CCCCC3)ccc2N2CCOCC2)c1`: 22% (inactive). Take `CSCCC(=O)N1CCCC(CNC(=O)c2ccccc2Cl)C1` (centres undefined): the inhibition is -3.88% (inactive). With `Cc1cccc(NC(=S)N2CCC(c3nc4ccccc4s3)CC2)c1`, the inhibition is -0.22% (inactive).
